# Hit rate of the full screen: of about 66,000 compounds, about 960 (1.5%) showed an effect of 50% or more. What follows is part of a selection rich in strong results, with near analogues and random picks from the rest.
# System: Trypanosoma brucei
# Test: Trypanosoma brucei 72 hour study
# Type: functional, organism-based
# Parameters: scale not given: in the data most compounds retested in dose-response had high values
compound,measurement,setting,value
Cn1cc(C(O)CNC(=O)c2ccc(F)cc2Cl)cn1 (configuration not stated),Percent Effect,"30 µM, 30.03 µM",3.538%
CCN1Cc2nc(OC)c(CNC(=O)CCC3CCCC3)cc2C1=O,Percent Effect,"30 µM, 30.03 µM",-13.67%
O=C(C1CC=CC1)N1C[C@@H](OCc2cccnc2)[C@H]2OCCC[C@H]21.O=C(O)C(F)(F)F,Percent Effect,"30 µM, 30.03 µM",39.05%
CCc1nccn1-c1cncc(C2CCCN2)n1.Cl (configuration not stated),Percent Effect,"30.3 µM, […]",-8.115%
N#Cc1cccc(CN2Cc3nccn3CC(CN3CCCC3)C2)c1.O=C(O)C(F)(F)F.O=C(O)C(F)(F)F (configuration not stated),Percent Effect,"30 µM, 30.03 µM",-41.66%
CC(=O)NCC1CCN(c2cc(C)nc(-c3ccncc3)n2)CC1,Percent Effect,10 µM,-42.73%
Cc1cc(N2CCC(Cc3ccccc3)CC2)nc(-c2ccncc2)n1,Percent Effect,"30.3 µM, […]",99.65%
Cc1cc(N2CCC(CC(N)=O)CC2)nc(-c2ccncc2)n1,Percent Effect,"30.3 µM, […]",0.7336%
Cc1ccc(C(=O)N2CCC3(CC2)CC(N2CCCC2)C3)cc1.O=C(O)C(F)(F)F,Percent Effect,"30.3 µM, […]",-4.803%
Cc1ccc(N2CCC3(CN(Cc4cccs4)CCC3(F)F)C2)nn1.O=C(O)C(F)(F)F (configuration not stated),Percent Effect,"30.3 µM, […]",-34.83%
Cc1ccc(CN2CCn3c(C(=O)N(C)C)cnc3C2)cc1.O=C(O)C(F)(F)F,Percent Effect,"30.3 µM, […]",-165%
Cl.Cn1cc([C@@H]2CN(S(=O)(=O)c3ccccc3F)C[C@H]2N)c2ccncc21,Percent Effect,"30.3 µM, […]",53.59%
Cl.Cn1cc([C@@H]2CN(S(=O)(=O)c3cccnc3)C[C@H]2N)c2ccncc21,Percent Effect,"30.3 µM, […]",-9.979%
Cl.Cn1cc([C@@H]2CN(S(C)(=O)=O)C[C@H]2N)c2ccncc21,Percent Effect,"30.3 µM, […]",-16.68%
Cc1noc(CNC(=O)NCCOc2ccc(Cl)cc2)n1,Percent Effect,"30 µM, 30.03 µM",-8.016%
CC(=O)N1CCC(c2n[nH]cc2-c2ccnc(N)c2)C1 (configuration not stated),Percent Effect,"30.3 µM, […]",-2.575%
O=C(O)C(F)(F)F.O=C(c1ncccn1)N1C[C@H]2CCC[C@@]2(COc2ccccn2)C1,Percent Effect,"30 µM, 30.03 µM",19.9%
O=C(CCSc1ccccc1F)N1CCN(c2cnccn2)CC1,Percent Effect,"30 µM, 30.03 µM",98.54%
CC(C)CCNC(=O)c1csc(NC2CC2)n1,Percent Effect,"30 µM, 30.03 µM",55.59%
Fc1cccc(N2CCCC3(C2)CN(c2ncccn2)CCO3)c1.O=C(O)C(F)(F)F.O=C(O)C(F)(F)F (configuration not stated),Percent Effect,"30 µM, 30.03 µM",-26.54%
O=C(Cc1ccccc1F)N1CCCCC1c1ccn2ccnc2n1 (configuration not stated),Percent Effect,"30.3 µM, […]",-17.08%
CN(Cc1ccco1)C[C@H]1OC[C@@H]2CN(c3ncc(F)cn3)CC[C@@H]21.O=C(O)C(F)(F)F.O=C(O)C(F)(F)F,Percent Effect,"30.3 µM, […]",-14.08%
CCN1CCN(c2ccccc2NC(=O)NCc2ccon2)CC1,Percent Effect,"30.3 µM, […]",-63.99%
O=C(O)C(F)(F)F.c1cncc(N2CCOCC3(CCCN(c4nncs4)C3)C2)c1 (configuration not stated),Percent Effect,"30.3 µM, […]",1.277%
COc1cccc(-c2cc(NCCN(C)C)nc3[nH]ccc23)n1,Percent Effect,"30.3 µM, […]",96.05%
O[C@@H]1CN(CC2=Cc3cc(Cl)ccc3OC2)CC[C@H]1N1CCCCCC1,Percent Effect,"30.3 µM, […]",78.41%
CCOCC1CN(Cc2nccs2)Cc2nn(CC3CC3)cc21.O=C(O)C(F)(F)F (configuration not stated),Percent Effect,"30 µM, 30.03 µM",-7.531%
COCC1CC2(CCN(Cc3cccc(C#N)c3)CC2)CN1C(C)C.O=C(O)C(F)(F)F.O=C(O)C(F)(F)F (configuration not stated),Percent Effect,"30 µM, 30.03 µM",-12.65%
CC(=O)N1CCC[C@@H](NCc2c[nH]c3ccccc23)[C@@H]1c1ccc(C)s1.Cl,Percent Effect,"30.3 µM, […]",-17.97%
O=C(O)C(F)(F)F.O=C([C@H]1C[C@@H]2CCN(c3cccc(F)c3)C[C@H]2O1)N1CCCCO1,Percent Effect,"30.3 µM, […]",-0.6141%
CC(C)NC(=O)Cn1ccc2c(Cl)cccc21,Percent Effect,"30 µM, 30.03 µM",-29.64%
COc1ccc(C[C@H]2CN(Cc3ccoc3)CC[C@@H]2OC)cc1.O=C(O)C(F)(F)F,Percent Effect,"30.3 µM, […]",-8.959%
CNC(=O)[C@@]12CCO[C@@H]1CCN(Cc1ccc3c(c1)OCO3)C2.O=C(O)C(F)(F)F,Percent Effect,"30.3 µM, […]",-39.27%
CC(C)CN1CCC(NC(=O)c2ccc(F)cc2F)CC1,Percent Effect,"30 µM, 30.03 µM",-0.8337%
Cl.Fc1cccc(F)c1Cn1c(C2CCCNC2)cc2cccnc21 (configuration not stated),Percent Effect,"30.3 µM, […]",11.23%
COc1cccc(OC)c1CN1CC(=O)N(c2ccc(C)cc2)CC1C (configuration not stated),Percent Effect,"30 µM, 30.03 µM",102.6%
O=C(Nc1ccccn1)NC1CCN(c2ccccc2OC(F)F)C1 (configuration not stated),Percent Effect,"30 µM, 30.03 µM",-33.53%
Cc1ccc(CN(CCCn2ccnc2)Cc2c[nH]cn2)s1.O=C(O)CC(O)(CC(=O)O)C(=O)O,Percent Effect,"30.3 µM, […]",1.137%
CCn1cc(Cl)c(C(=O)NCCOC)n1,Percent Effect,"30.3 µM, […]",-26.01%
CO[C@H]1CN(C(C)C)C[C@@H]1NC(=O)Nc1ccc2oc(C)cc2c1,Percent Effect,"30 µM, 30.03 µM",-77.41%
CC(C)Nc1cc(-c2c[nH]nc2C2CCN(C(=O)C3CC3)C2)ccn1 (configuration not stated),Percent Effect,"30.3 µM, […]",99.82%
CSc1ccc(C(CN)N2CCc3sccc3C2)cc1 (configuration not stated),Percent Effect,"30 µM, 30.03 µM",-3.703%
O=C(COCC(F)(F)F)NS(=O)(=O)c1ccc2c(c1)OCCCO2,Percent Effect,"30.3 µM, […]",-2.455%
O=C(O)C(F)(F)F.O=C1COC2(CCN(Cc3ccoc3)CC2)CN1c1ccccc1,Percent Effect,"30 µM, 30.03 µM",-9.648%
Cc1ccc(C)c(-n2cc(CN3CC[C@@H](O)C3)c(-c3ccccc3)n2)c1,Percent Effect,"30.3 µM, […]",100.3%
O=C(N1CCCC1)N1C[C@H]2CCC[C@@]2(COCc2ccccn2)C1.O=C(O)C(F)(F)F,Percent Effect,"30.3 µM, […]",8.939%
Cc1ccc(-c2nc(CNC(C)CCO)[nH]c2-c2ccccn2)cc1 (configuration not stated),Percent Effect,"30 µM, 30.03 µM",-54.5%
COCCn1c2c(ccc1=O)CC(NS(C)(=O)=O)CC2 (configuration not stated),Percent Effect,"30 µM, 30.03 µM",-56.59%
FC1(F)CCN(Cc2cccnc2)CC12CCN(c1cnccn1)C2.O=C(O)C(F)(F)F.O=C(O)C(F)(F)F.O=C(O)C(F)(F)F (configuration not stated),Percent Effect,"30.3 µM, […]",-8.346%
Cc1cc(O)ccc1-c1cc(-c2cnn(C)c2C2CC2)c(C#N)c(N)n1,Percent Effect,"30.3 µM, […]",53.81%
Cc1cc(C(=O)N2CCN(c3nc4c(C(C)C)cccc4s3)CC2)no1,Percent Effect,"30 µM, 30.03 µM",-24.13%
O=C(O)C(F)(F)F.O=C1N(CC2CC2)CCC12CCN(c1ncccn1)CC2,Percent Effect,"30.3 µM, […]",-19.41%
Cc1ccc(N(C)C2CCN(C(=O)c3ccsc3)CC2)nn1,Percent Effect,"30 µM, 30.03 µM",59.68%
CN(Cc1ccccc1)C1COC2(CCN(Cc3nccs3)CC2)C1.O=C(O)C(F)(F)F (configuration not stated),Percent Effect,"30 µM, 30.03 µM",56.78%
Cc1cccc(OCc2nnc(SCC3CCCN(C)C3)o2)c1 (configuration not stated),Percent Effect,"30.3 µM, […]",-11.54%
COC(=O)CCc1c(C)nc2cc(O)nn2c1C,Percent Effect,"30 µM, 30.03 µM",37.13%
CCOc1cc([C@H]2N[C@@H](c3nc(C)cs3)Cc3ccsc32)ccc1OC,Percent Effect,"30.3 µM, […]",85.49%
Cc1noc(C)c1CN1C[C@@H]2COC[C@H](C(=O)N3CCOCC3)[C@@H]2C1.O=C(O)C(F)(F)F,Percent Effect,"30.3 µM, […]",-95.08%
CN(C)c1cccc(C2CCCN2CCCN2CCOC2=O)c1 (configuration not stated),Percent Effect,"30.3 µM, […]",100.6%
O=C(Cc1cccc(F)c1F)NC1COc2ccccc2C1=O (configuration not stated),Percent Effect,"30.3 µM, […]",-49.3%
COc1ccc(-c2ccc(C3CNCCO3)nc2)cc1.Cl (configuration not stated),Percent Effect,"30.3 µM, […]",-17.4%
CC(Nc1ccc(C#N)cc1F)c1cccc(S(N)(=O)=O)c1 (configuration not stated),Percent Effect,"30 µM, 30.03 µM",35.16%
CC(=O)NCC(=O)N1CCCC(C(=O)c2ccc(C(C)(C)C)cc2)C1 (configuration not stated),Percent Effect,"30.3 µM, […]",-72.68%
CCCC(=O)N(CCN1CCOCC1)c1nc2c(OC)ccc(C)c2s1.Cl,Percent Effect,"30.3 µM, […]",13.57%
Cc1cc2c(=O)n(CC(=O)N3CCn4cccc4C3C(C)C)cnc2s1 (configuration not stated),Percent Effect,"30.3 µM, […]",-7.761%
CN1CCN(C(=O)C2CCN(c3cccnn3)C2)CC1 (configuration not stated),Percent Effect,"30.3 µM, […]",1.766%
Cc1cc(N(C)C)cc(C2CCN(S(=O)(=O)c3cccnc3)C2)n1 (configuration not stated),Percent Effect,"30.3 µM, […]",-0.05808%
Cc1nc(CN2CCCC3(CCN(c4cnn(C)c4)C3=O)C2)cs1.O=C(O)C(F)(F)F (configuration not stated),Percent Effect,"30.3 µM, […]",-9.884%
COCc1cccc(C(=O)N2C[C@H]3CC[C@@H]2CN(Cc2cscn2)C3)n1,Percent Effect,"30 µM, 30.03 µM",-49.27%
COc1cccc(CN2C[C@H]3CCNCC[C@H]3S2(=O)=O)c1,Percent Effect,"30.3 µM, […]",-73.82%
Cc1ccc(CN2CCC3(CC2)C(=O)N(CC(C)C)CCN3C)s1.O=C(O)C(F)(F)F.O=C(O)C(F)(F)F,Percent Effect,"30.3 µM, […]",-75.61%
Cc1ccc(O[C@@H]2C[C@H]3CN(C(=O)c4cccnc4)CCN3C2)cc1.O=C(O)C(F)(F)F.O=C(O)C(F)(F)F,Percent Effect,"30 µM, 30.03 µM",12.8%
O=C(Nc1cnccn1)[C@@H]1CCO[C@@H]2CCN(Cc3ccsc3)C[C@@H]21.O=C(O)C(F)(F)F,Percent Effect,"30.3 µM, […]",-603.1%
CN1CCN(c2nc(-c3cnn(C)c3)cs2)CC1,Percent Effect,"30 µM, 30.03 µM",-14.69%
Cc1nccn1CCC1CCNCC1.Cl.Cl,Percent Effect,"30.3 µM, […]",-19.74%
COc1cccc(O[C@H]2CCN(c3nc(C)cc(C)n3)CC[C@@H]2O)c1,Percent Effect,"30.3 µM, […]",-10.89%
O=C(O)C(F)(F)F.O=C(c1cscn1)N1CCC2(CN(Cc3ccsc3)C2)C1,Percent Effect,"30 µM, 30.03 µM",-41.53%
Cc1ccc2c(c1)C1(CCNCC1)CN2C(=O)C(C)C,Percent Effect,"30.3 µM, […]",-10.81%
O=C(c1cc2cc(I)ccc2[nH]1)N1CCC(Nc2cccnn2)CC1,Percent Effect,"30.3 µM, […]",85.16%
Fc1cnc(N2C[C@H]3CCC[C@@]3(COc3ccccn3)C2)nc1.O=C(O)C(F)(F)F.O=C(O)C(F)(F)F,Percent Effect,"30 µM, 30.03 µM",83.95%
COc1ccc(N2CCN(C(=O)[C@H]3[C@@H]4CNC[C@@H]43)CC2(C)C)cc1,Percent Effect,"30 µM, 30.03 µM",-58.92%
COCCO[C@H]1CCN(C(=O)NC2CC2)[C@H]1Cc1cnn(C)c1,Percent Effect,"30 µM, 30.03 µM",-38.19%
CCS(=O)(=O)N1Cc2ccccc2CC1C(=O)OCc1c(C)noc1C (configuration not stated),Percent Effect,"30 µM, 30.03 µM",-54.09%
CCCc1cc(C(=O)N2C[C@H](O)[C@@H](N3CCCC3)C2)ccn1,Percent Effect,"30.3 µM, […]",-5.682%
COc1cccc(N2CCN(CC(O)c3cc(C)ccc3C)CC2)c1 (configuration not stated),Percent Effect,"30 µM, 30.03 µM",-36.53%
Fc1cccc(CN2CCOC3(COCCN(CC4CC4)C3)C2)c1.O=C(O)C(F)(F)F.O=C(O)C(F)(F)F (configuration not stated),Percent Effect,"30.3 µM, […]",-50.27%
O=C(O)C(F)(F)F.O=C([C@H]1CCCO1)N1CCN(CCn2cccn2)c2ncccc2C1,Percent Effect,"30.3 µM, […]",-89.38%
O=C(Cc1cccc(F)c1)N1C[C@H]2CN(Cc3ccccn3)C[C@H]2C1.O=C(O)C(F)(F)F,Percent Effect,"30.3 µM, […]",-6.988%
COc1cccc(-c2noc(-c3ccc(NCC(C)C)nc3)n2)c1OC,Percent Effect,"30 µM, 30.03 µM",3.504%
CCOCc1ccc(CNC2=NCCCN2)cc1.I,Percent Effect,"30.3 µM, […]",-5.411%
O=C(Nc1ccccn1)c1csc(NC2CCCC2)n1,Percent Effect,"30 µM, 30.03 µM",1.318%
CN(Cc1cccnc1)[C@@H]1CN(C(=O)c2ccoc2)[C@@H]2CCCO[C@H]12.O=C(O)C(F)(F)F.O=C(O)C(F)(F)F,Percent Effect,"30.3 µM, […]",-7.538%
